# Screening results from PubChem.
# TDP1 cell noCPT: qHTS for Inhibitors of human tyrosyl-DNA phosphodiesterase 1 (TDP1): qHTS in cells in absence of CPT; Potency, µM (series often up to 46.2 µM), inactives show top-dose activity change, negative = growth inhibition, hits mostly inhibitors; 420,000 compounds, 15% hits; DT40 Tdp1-/- hTDP1 cells, no CPT, ATP luminescence, 48 h; AID 686978, 2013; also: nearly all actives have a fitted effect of over 55% in size
#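 Chicken DT40 Tdp1-/- cells stably complemented with human TDP1 were seeded at 400 cells/well with DMSO in place of 20 nM camptothecin. After compound pinning, cells grew at least 48 hr at 37 °C; viability read by CellTiter-Glo luminescence.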
# RORg inh: blocks mouse ROR gamma transcriptional activity | P51450 | Drosophila S2 Gal4-RORgamma UAS-luciferase reporter, 20 h | Potency, µM (doses to about 53.6 µM), for inactives: top-dose activity change, negative = inhibition, usual class: inhibitors | 310,000 compounds, 5.4% hits | AID 2551; also: nearly all actives have a fitted effect of over 60% in size
#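 Schneider cells (Drosophila), stable Gal4 DBD–ROR gamma + UAS-luc; 1 hr cmpd preincubation; Cu2+ induction 700 uM final; 20 hr ambient; luminescence.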
# TDP1 cell CPT: growth inhibition of DT40 Tdp1-/-;hTDP1 cells with camptothecin (screen for TDP1 inhibitors) | Potency, µM (top dose mostly 46.2 µM), for inactives: at the highest dose activity change, negative = growth inhibition, actives largely listed as inhibitors | chicken DT40 Tdp1-/-;hTDP1 cells + 20 nM CPT, ATP luminescence, 48 h | 420,000 compounds, 12% hits; also: nearly all actives have a fitted effect of over 55% in size
#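 Chicken DT40 Tdp1-/- cells stably complemented with human TDP1 were seeded at 400 cells/well in medium containing 20 nM camptothecin, exposed to pin-transferred compounds, and grown at 37 °C for at least 48 hr. Viability was read as ATP luminescence.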
# VP16 counter: Gal4-VP16 reporter inhibition counter-screen; 310,000 compounds, 3.5% hits; Potency, µM (top dose mostly 53.6 µM), for inactives: top-dose activity, negative = inhibition, hits mostly inhibitors; Drosophila S2 Gal4-VP16 UAS-luciferase, luminescence, 20 h; AID 2546;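 also: Gal4-VP16 expression switched on by copper sulfate through the metallothionein promoter; nearly all actives have a fitted effect of over 50% in size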
# TDP1 block: TDP1 (human) enzyme inhibition | 350,000 compounds, 0.28% hits | Potency, µM (series often up to 130 µM), for inactives: at the highest dose activity change, negative = inhibition, actives largely listed as inhibitors | AID 485290 | Q9NUW8 | recombinant TDP1, AlphaScreen DNA substrate cleavage; also: nearly all actives have a fitted effect of over 40% in size
#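 AlphaScreen read-out: signal falls as enzyme removes the 3' tyrosine-FITC from a 5'-biotinylated DNA oligo (15 nM, 5 min, RT). Enzyme was E. coli-made recombinant Tdp1 at 1 nM, exposed to compound for 15 min beforehand; beads 10 ug/ml, 10 min.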
# Active calls of the source: *; ? = inconclusive; . = no result given; [ ] = remark or other dose. In the library only some 19% were active in any assay of this set; here they are far more common. Calls follow the shape of the dose curve; as a rule, active = well fitted curve in the direction sought with a large enough effect; inconclusive = small, poorly fitted or top-dose-only effect, or another doubt; inactive = no such curve, though single readings can be large; an effect the other way counts as inactive or inconclusive. % is scaled to controls: 0 for no effect and ±100 for the full control effect; potency is read from the fitted curve at half-maximal effect.
SMILES,TDP1 cell noCPT,RORg inh,TDP1 cell CPT,VP16 counter,TDP1 block
COc1ccc(Cc2c(-c3ccc(Cl)cc3)nc3c(C)cc(Br)cn23)c(C)c1,21µM*,.,23µM*,.,.
COC(=O)c1cc(NC(=O)Cc2cccs2)cc(C(=O)OC)c1,-10%,26%,4%,-3%,.
Cc1nn(-c2ccccn2)c2c1C(c1ccccc1Cl)C1=C(N2)c2ccccc2C1=O (centres undefined),4.6µM*,2.8µM*,6.5µM*,?,5%
Cc1ccc(NC(=O)Cc2coc3ccc(C(C)C)cc23)cc1Cl,29µM*,.,?,.,-2%
COc1cc(CNCCc2ccc(S(N)(=O)=O)cc2)ccc1OCC(=O)NC1CCCCC1,-28%,-8%,?,-6%,-2%
O=C(Cn1nnc(-c2ccc(N3CCOCC3)cc2)n1)OC1CCCCC1,-15%,-39%,-11%,-19%,6%
Cc1cc(C)n(-c2ccc(C(=O)Nc3cc(S(=O)(=O)N(C)C)ccc3Cl)cc2)n1,?,87%,16µM*,-2%,3%
CCC(c1nnc(SCC(=O)Nc2nnc(-c3ccccc3)o2)n1Cc1ccccc1)N(C)C (centres undefined),-4%,8.9µM*,28%,?,3%
CCN(C(=O)CSc1nnc(-c2ccccc2Cl)n1N)c1c(N)n(Cc2ccccc2)c(=O)[nH]c1=O,-12%,.,17%,.,.
Cc1ccc(NC(=O)c2ccc(Cl)c(S(=O)(=O)N3CCCCCC3)c2)nc1,?,.,-30%,.,1%[0.505 µM]
CCc1nn(C(C)C(=O)N2CCN(Cc3ccccc3)CC2)c(=O)c2cc3occc3n12 (centres undefined),?,30%,?,-2%,0%
Cc1ncc(CO)c(/C=N/NC(=O)c2cc(O)c(O)c(O)c2)c1O,.,-3%,.,0%,?
COc1ccc(C2CC(c3cc(OC)ccc3OC)n3nnnc3N2)cc1 (centres undefined),-24%,33%,-25%,-3%,3%
COc1ccc(NCc2cccn2-c2nnc(N3CCC(C)CC3)s2)c(OC)c1,16µM*,.,?,.,13%
CC(C)c1ccc2[nH]c(O)c(N=NC(=O)c3ccc(CSc4nncn4C)cc3)c2c1,16µM*,5%,23µM*,-1%,3%
CN1C(=O)[C@@](O)(CC(=O)c2ccccc2)c2cc(Br)ccc21,6.5µM*,.,5.8µM*,.,.
C=CCC(C#Cc1ccccc1)N(C)C (centres undefined),9%,-5%[10 µM],-1%,-4%,6%
COC(=O)c1c(-c2ccc(S(C)(=O)=O)cc2)sc2ccc(OC)cc12,13µM*,.,?,.,1%
Cc1[nH]n(-c2ccc(Cl)cc2)c(=O)c1C(=O)c1ccccc1,?,?,?,-25%,6%
O=C(c1ccc2nc[nH]c2c1)N1CCc2ccccc2C1,-29%,9%,2%,8%,2%
C=CCn1c2ccccc2c2nn(C)c(=S)nc21,-25%,6%,0%,10%,.
COc1cc2c(cc1OC)[C@@H]1C(=O)c3ccc4c(c3O[C@@H]1CO2)C=CC(C)(C)O4,0.11µM*,?,0.15µM*,.,12%[56.1 µM]
COc1ccc2c(C(=O)NCc3ccc4c(c3)OCO4)c(-c3ccc(S(C)(=O)=O)cc3)sc2c1,16µM*,.,23µM*,.,1%
Cc1cccc(N2C(=O)C(Cc3ccccc3)NC2=S)c1 (centres undefined),-10%,?,-4%,?,5%
COc1ccc(NC(=S)NC(NC(=O)/C=C/c2ccccc2)C(Cl)(Cl)Cl)cc1 (centres undefined),18µM*,?,?,?,-2%
CCOc1ccc(NC(=O)CN(C)C(=O)c2cc(-c3ccco3)nc3ccccc23)cc1OCC,18µM*,.,18µM*,.,.
O=C(Nc1cc(S(=O)(=O)N2CCOCC2)ccc1-n1cncn1)c1ccc(Cl)cc1,29µM*,19%,?,-2%,4%
CCOc1ccc(-c2cc(C(=O)NCCCn3ccnc3)c3ccccc3n2)cc1,?,3%,?,2%,5%
Cn1nnnc1SCc1ccc(Cl)cc1,-6%,29%,-9%,-11%,6%
